The panel holds about 79,000 compounds, 15% with a hit somewhere; the sample as a whole holds those more often. Values without a mark were called inactive. Activity calls are given as the source filed them. Cut-off read from the data, not from the text of the source: active = growth inhibition above about 70%; inactive = the rest.
Experiments:
[1] = NCI Yeast Anticancer Drug Screen. Data for the rad50 strain (AID 155);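 note: 0% = growth of vehicle-only cultures of the same strain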; conditions: S. cerevisiae rad50 strain growth inhibition, hits give high values
How it was run: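 Inhibition values express reduced yeast growth in compound-treated cultures relative to vehicle-treated controls.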

[2] = NCI Yeast Anticancer Drug Screen. Data for the mec2-1 strain (AID 157); conditions: S. cerevisiae mec2-1 strain, hits give high values
How it was run: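 Using mec2-1 yeast: add compound, measure growth, express inhibition versus vehicle-treated cultures.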

[3] = NCI Yeast Anticancer Drug Screen. Data for the sgs1 mgt1 strain (AID 161);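 note: 0% = growth of cultures given vehicle only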; conditions: S. cerevisiae sgs1 mgt1 strain, hits give high values
How it was run: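 Percent growth inhibition was derived by comparing compound-exposed mutant yeast with vehicle-exposed cultures. The strain carries alterations in DNA damage repair.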

[4] = NCI Yeast Anticancer Drug Screen. Data for the cln2 rad14 strain (AID 165);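 note: 0% = growth equal to vehicle treated cultures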; conditions: S. cerevisiae cln2 rad14 strain, hits give high values
How it was run: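 Yeast strain cln2 rad14, bearing defects in cell cycle control and DNA repair, serves as the test system; values reflect growth inhibition compared with vehicle.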

[5] = NCI Yeast Anticancer Drug Screen. Data for the bub3 strain (AID 167); conditions: S. cerevisiae bub3 mutant strain, hits give high values
How it was run: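 Steps: expose the mutant yeast strain to compound; grow alongside vehicle-treated cultures; measure growth; express inhibition against the vehicle cultures.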

[6] = NCI Yeast Anticancer Drug Screen. Data for the mlh1 rad18 strain (AID 175); conditions: S. cerevisiae mlh1 rad18 strain growth inhibition, hits give high values
How it was run: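 Steps: expose repair-defective yeast to compound; measure growth; express inhibition against vehicle-treated controls.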

[7] = at 5.0 µM (retest, dose inferred, filed as 0.5)
[8] = at 50.0 µM (retest, dose inferred, filed as 5.0)

CCC[CH2][Sn]1([CH2]CCC)[S]CC[N]1S(=O)(=O)c1ccc(C)cc1
growth inhibition [1, 7]: 79% (active) | growth inhibition [1, 8]: 98% (active) | growth inhibition ([1]; at 50.0 µM): 91.8% (active) | growth inhibition [2, 7]: 85% (active) | growth inhibition [2, 8]: 99% (active) | growth inhibition ([2]; at 50.0 µM): 94% (active) | growth inhibition [3, 7]: 77% (active) | growth inhibition [3, 8]: 99% (active) | growth inhibition ([3]; at 50.0 µM): 92.6% (active) | growth inhibition [4, 7]: 62% | growth inhibition [4, 8]: 97% (active) | growth inhibition ([4]; at 50.0 µM): 91.5% (active) | growth inhibition [5, 7]: 88% (active) | growth inhibition [5, 8]: 98% (active) | growth inhibition ([5]; at 50.0 µM): 92.3% (active) | growth inhibition [6, 7]: 88% (active) | growth inhibition [6, 8]: 97% (active) | growth inhibition ([6]; at 50.0 µM): 92% (active)

CC1(C)C(=O)C=CC2(C)C1CC(O)C1(C)C2CCC2(C)C(c3ccoc3)OC(=O)C3OC321 (centres undefined)
growth inhibition [1, 7]: 15% | growth inhibition [1, 8]: 16% | growth inhibition ([1]; at 50.0 µM): 86.8% (active) | growth inhibition [2, 7]: 4% | growth inhibition [2, 8]: 12% | growth inhibition ([2]; at 50.0 µM): 86.5% (active) | growth inhibition [3, 7]: 11% | growth inhibition [3, 8]: 52% | growth inhibition ([3]; at 50.0 µM): 82.7% (active) | growth inhibition [4, 7]: 4% | growth inhibition [4, 8]: 8% | growth inhibition ([4]; at 50.0 µM): 76.5% (active) | growth inhibition [5, 7]: 3% | growth inhibition [5, 8]: 12% | growth inhibition ([5]; at 50.0 µM): 82.2% (active) | growth inhibition [6, 7]: 16% | growth inhibition [6, 8]: 18% | growth inhibition ([6]; at 50.0 µM): 44.5%

CN1CN(c2ccccc2)C2(CCN(C3Nc4ccccc4O3)CC2)C1=O (centres undefined)
growth inhibition [1, 7]: 7% | growth inhibition [1, 8]: 33% | growth inhibition ([1]; at 50.0 µM): 40% | growth inhibition [2, 7]: 2% | growth inhibition [2, 8]: 26% | growth inhibition ([2]; at 50.0 µM): 44.5% | growth inhibition [3, 7]: -1% | growth inhibition [3, 8]: 30% | growth inhibition ([3]; at 50.0 µM): 58.5% | growth inhibition [4, 7]: 31% | growth inhibition [4, 8]: 42% | growth inhibition ([4]; at 50.0 µM): 35% | growth inhibition [5, 7]: -16% | growth inhibition [5, 8]: -4% | growth inhibition ([5]; at 50.0 µM): 50.8% | growth inhibition [6, 7]: 10% | growth inhibition [6, 8]: 57% | growth inhibition ([6]; at 50.0 µM): 45.6%

CC(C)c1cccc(C(C)C)c1NC(=O)C(=O)CC(=O)CC(c1ccccc1)c1c(O)c2ccccc2oc1=O (centres undefined)
growth inhibition [1, 7]: 8% | growth inhibition [1, 8]: 8% | growth inhibition ([1]; at 50.0 µM): 59.4% | growth inhibition [2, 7]: -12% | growth inhibition [2, 8]: -12% | growth inhibition ([2]; at 50.0 µM): 43% | growth inhibition [3, 7]: 11% | growth inhibition [3, 8]: 11% | growth inhibition ([3]; at 50.0 µM): 71% (active) | growth inhibition [4, 7]: -2% | growth inhibition [4, 8]: -2% | growth inhibition ([4]; at 50.0 µM): 55.2% | growth inhibition [5, 7]: -1% | growth inhibition [5, 8]: -1% | growth inhibition ([5]; at 50.0 µM): 70.7% (active) | growth inhibition [6, 7]: 7% | growth inhibition [6, 8]: 7% | growth inhibition ([6]; at 50.0 µM): 58.6%

O=C1NC(=O)C(C(c2ccnc3ccccc23)C2C(=O)NC(=O)NC2=O)C(=O)N1
growth inhibition [1, 7]: -6% | growth inhibition [1, 8]: -6% | growth inhibition ([1]; at 50.0 µM): 30.1% | growth inhibition [2, 7]: 0% | growth inhibition [2, 8]: -6% | growth inhibition ([2]; at 50.0 µM): 34% | growth inhibition [3, 7]: -5% | growth inhibition [3, 8]: -4% | growth inhibition ([3]; at 50.0 µM): 55.9% | growth inhibition [4, 7]: 3% | growth inhibition [4, 8]: -7% | growth inhibition ([4]; at 50.0 µM): 62.6% | growth inhibition [5, 7]: -6% | growth inhibition [5, 8]: 5% | growth inhibition ([5]; at 50.0 µM): 42.6% | growth inhibition [6, 7]: 0% | growth inhibition [6, 8]: -5% | growth inhibition ([6]; at 50.0 µM): 35.8%

CN(C)CC(Cl)CCl (centres undefined)
growth inhibition [1, 7]: 19% | growth inhibition [1, 8]: 86% (active) | growth inhibition ([1]; at 50.0 µM): 88.9% (active) | growth inhibition [2, 7]: -1% | growth inhibition [2, 8]: 71% (active) | growth inhibition ([2]; at 50.0 µM): 80.2% (active) | growth inhibition [3, 7]: 14% | growth inhibition [3, 8]: 75% (active) | growth inhibition ([3]; at 50.0 µM): 43.5% | growth inhibition [4, 7]: -4% | growth inhibition [4, 8]: 64% | growth inhibition ([4]; at 50.0 µM): 55.9% | growth inhibition [5, 7]: -8% | growth inhibition [5, 8]: 8% | growth inhibition ([5]; at 50.0 µM): 9.25% | growth inhibition [6, 7]: 15% | growth inhibition [6, 8]: 82% (active) | growth inhibition ([6]; at 50.0 µM): 49.5%

O=C(N/N=C/c1ccc(F)cc1)c1ccc(N(CCCl)CCCl)cc1
growth inhibition [1, 7]: -7% | growth inhibition [1, 8]: -5% | growth inhibition ([1]; at 50.0 µM): 38.9% | growth inhibition [2, 7]: -12% | growth inhibition [2, 8]: -11% | growth inhibition ([2]; at 50.0 µM): 18.2% | growth inhibition [3, 7]: -20% | growth inhibition [3, 8]: 2% | growth inhibition ([3]; at 50.0 µM): 56.8% | growth inhibition [4, 7]: -26% | growth inhibition [4, 8]: -34% | growth inhibition ([4]; at 50.0 µM): 25.2% | growth inhibition [5, 7]: -3% | growth inhibition [5, 8]: 3% | growth inhibition ([5]; at 50.0 µM): 27.8% | growth inhibition [6, 7]: -3% | growth inhibition [6, 8]: -8% | growth inhibition ([6]; at 50.0 µM): 59.3%

C[n+]1ccccc1-c1nc(-c2cccc[n+]2C)nc(-c2cccc[n+]2C)n1
growth inhibition [1, 7]: 37% | growth inhibition [1, 8]: 75% (active) | growth inhibition ([1]; at 50.0 µM): 56.6% | growth inhibition [2, 7]: 46% | growth inhibition [2, 8]: 57% | growth inhibition ([2]; at 50.0 µM): 49.6% | growth inhibition [3, 7]: 23% | growth inhibition [3, 8]: 69% | growth inhibition ([3]; at 50.0 µM): 79.6% (active) | growth inhibition [4, 7]: 14% | growth inhibition [4, 8]: 51% | growth inhibition ([4]; at 50.0 µM): 21.9% | growth inhibition [5, 7]: 19% | growth inhibition [5, 8]: 73% (active) | growth inhibition ([5]; at 50.0 µM): 44.9% | growth inhibition [6, 7]: 37% | growth inhibition [6, 8]: 82% (active) | growth inhibition ([6]; at 50.0 µM): 84.2% (active)
